Assay results published in ChEMBL document CHEMBL3988442, “University of Dundee, Small-Polar-MMV Screening Library” (2021).
Among all 48,000 compounds or so, about 13,000 (27%) showed an effect of 50% or more. Some of the results follow.

System: Wolbachia pipientis
Test: Anti-Wolbachia Cell-Based Screen
Assay type: functional
Design: scale not given: in the data most compounds retested in dose-response had high values
Settings: 5 µM

Q: Which “Percent Effect” value does the source give for `Cc1cc(CN(C)C(=O)CNS(=O)(=O)c2cccs2)no1` here?
A: -1.596%

Q: With `CC(C)(C)c1n[nH]cc1CNCC1CCN(CC(F)(F)F)C1.Cl` (stereo unspecified) as the compound, how does the “Percent Effect” value read?
A: -2.373%

Q: How did the “Percent Effect” value turn out when `COC(=O)c1sccc1S(=O)(=O)NCC1(O)CCOc2ccccc21` (stereo unspecified) was run?
A: -4.679%

Q: Which “Percent Effect” value does the source give for `Cc1nccn1C1CCCN(C(=O)c2cccc(-n3cccc3)c2)C1` (stereo unspecified) here?
A: 98.3%

Q: Which “Percent Effect” value does the source give for `CC1CCCN(C(=O)c2csc(S(N)(=O)=O)c2)CC1` (stereo unspecified) here?
A: -10.27%

Q: How did the “Percent Effect” value turn out when `Cc1cnc(NC2CCc3c(ccc(=O)n3C)C2)nc1` (stereo unspecified) was run?
A: 9.132%

Q: How did the “Percent Effect” value turn out when `O=S(=O)(C/C=C/c1ccccc1)Cc1nc(C2CC2)no1` was run?
A: 14.62%

Q: Which “Percent Effect” value does the source give for `Cn1ncc2c1C(COCC1CC1)N(C(=O)c1ccncn1)CC2.O=C(O)C(F)(F)F` (stereo unspecified) here?
A: 6.391%

Q: `NC(=O)N1CCCC(C(=O)NCc2ccccc2OC(F)(F)F)C1` (stereo unspecified) was tested. Which “Percent Effect” value did it give?
A: 21.92%

Q: `c1ccc(Oc2ccc(CNCC3CNc4ccnn4C3)cn2)cc1` (stereo unspecified) was tested. Which “Percent Effect” value did it give?
A: 117.1%

Q: How did the “Percent Effect” value turn out when `CC(C)(CNC(=O)Nc1cccc(-c2cccs2)c1)C(N)=O` was run?
A: 3.927%

Q: Which “Percent Effect” value does the source give for `Cc1cc(CNC(=O)c2cc(NC(=O)C(C)C)ccc2Cl)no1` here?
A: 18.73%

Q: For `CC1(C)CNC(=O)c2nc(CCN3CCC(O)CC3)[nH]c2C1`, which “Percent Effect” value is on record?
A: -46.57%

Q: Which “Percent Effect” value does the source give for `COc1ccc(S(=O)(=O)NCC(O)c2sccc2C)cc1Cl` (stereo unspecified) here?
A: 7.194%

Q: `CN1CCN(c2ncnc3c2CCN(C(=O)c2cccn2C)CC3)CC1` was tested. Which “Percent Effect” value did it give?
A: 1.463%

Q: For `Fc1cnc(N2CC[C@@H]3OC(COCc4cccnc4)CC[C@@H]32)nc1.O=C(O)C(F)(F)F.O=C(O)C(F)(F)F` (stereo partly specified), which “Percent Effect” value is on record?
A: -10.65%

Q: For `Cn1ccnc1CN1C[C@@H](CN2CCCCCC2)[C@@H](CO)C1`, which “Percent Effect” value is on record?
A: -5.321%

Q: How did the “Percent Effect” value turn out when `CC(C)c1nc(C2CCCN2CCNS(C)(=O)=O)no1` (stereo unspecified) was run?
A: 98.61%

Q: `NC[C@H]1CC[C@H](C(NC(=O)C2CC2)c2ccccn2)CC1` (stereo partly specified) was tested. Which “Percent Effect” value did it give?
A: 117.5%

Q: For `CCc1cnc(CNc2cccc3c2CCN(S(=O)(=O)CC)C3)o1`, which “Percent Effect” value is on record?
A: -1.845%

Q: Which “Percent Effect” value does the source give for `O=C(Nc1ccnc2ccnn12)c1ccc(NC2CC2)nc1` here?
A: -6.003%

Q: How did the “Percent Effect” value turn out when `O=C(C1=CCCC1)N1C[C@@H]2COC[C@]2(COCc2ccncc2)C1` was run?
A: 94.55%

Q: Which “Percent Effect” value does the source give for `Cc1ccc(F)cc1CC(=O)N1CC[C@@]2(O)CCNC[C@H]2C1` here?
A: -17.57%

Q: How did the “Percent Effect” value turn out when `O=C(c1ccncc1)N1CCCC1c1nc(O)cc(-c2ccccn2)n1` (stereo unspecified) was run?
A: 134.3%

Q: `CN1CCN(C(=O)c2cncc(CC3CCCN(C)C3)c2)CC1` (stereo unspecified) was tested. Which “Percent Effect” value did it give?
A: -11.29%

Q: Which “Percent Effect” value does the source give for `COc1ccc(OC)c(CNC2CCCc3nc(N(C)C)ncc32)c1` (stereo unspecified) here?
A: 105.7%

Q: `Cc1ccc(NC(=O)C2CSCN2C(=O)c2cnn(C)c2)c(C)c1` (stereo unspecified) was tested. Which “Percent Effect” value did it give?
A: -7.721%

Q: For `O=C(N1CCCC(n2cncn2)C1)C1(c2cccc(F)c2)CCC1` (stereo unspecified), which “Percent Effect” value is on record?
A: 131.6%

Q: With `CNC(=O)c1cc2c(nc1NCC(C)C)CCN(S(=O)(=O)C1CC1)CC2` as the compound, how does the “Percent Effect” value read?
A: -0.7375%

Q: Which “Percent Effect” value does the source give for `O=S(=O)(c1cccc(F)c1)N1C[C@@H]2COC[C@]2(COCC2CC2)C1` here?
A: -1.949%

Q: Which “Percent Effect” value does the source give for `CC1CN(c2ncnc3cccc(F)c23)CCO1` (stereo unspecified) here?
A: -3.165%

Q: For `CC(C)COCCC(=O)Nc1cc(-n2nnnc2C2CC2)ccc1F`, which “Percent Effect” value is on record?
A: 3.649%

Q: With `CCc1nsc(N2CCN(CC(=O)NCc3cccnc3)CC2)n1` as the compound, how does the “Percent Effect” value read?
A: 5.46%

Q: Which “Percent Effect” value does the source give for `CNC(=O)C1(c2cnccn2)CCCN1C(=O)c1cccnc1OC` (stereo unspecified) here?
A: 97.1%

Q: `CCN(CC)CCNc1ncc(-c2cc(C)no2)c(-c2ccoc2C)n1` was tested. Which “Percent Effect” value did it give?
A: -6.629%

Q: For `CC(=O)Nc1nc(C(=O)NCCOc2ccc(C)cc2)cs1`, which “Percent Effect” value is on record?
A: -6.104%

Q: How did the “Percent Effect” value turn out when `C[C@@H]1CN(C2(C(=O)N3CCNCC3)Cc3ccccc3C2)C[C@H](C)O1` was run?
A: 0.2637%

Q: Which “Percent Effect” value does the source give for `COc1cccc(CC(=O)N2CCC(c3ccn4nccc4n3)CC2)c1` here?
A: 113.7%

Q: `Cc1nn(C)c(Cl)c1C1CCCN1c1ncnc2sccc12` (stereo unspecified) was tested. Which “Percent Effect” value did it give?
A: -14.86%

Q: How did the “Percent Effect” value turn out when `OC(COc1ccccc1)CN1CCc2c(ncn2C2CC2)C1` (stereo unspecified) was run?
A: -5.117%

Q: How did the “Percent Effect” value turn out when `Cc1cccc(-c2c[nH]c(C3CCCN3)n2)c1.Cl.Cl` (stereo unspecified) was run?
A: -28.51%

Q: With `O=C(c1ccncc1)N1CCC(O)(Cn2ccc3ccncc32)CC1` as the compound, how does the “Percent Effect” value read?
A: -4.152%

Q: How did the “Percent Effect” value turn out when `COc1ccc2c(c1)CCCN2C(=O)CN1CCOC(CN(C)C)C1` (stereo unspecified) was run?
A: 3.019%

Q: `CCOc1ccc2c(c1)C=C(C(=O)NC(C)Cn1cccn1)CO2` (stereo unspecified) was tested. Which “Percent Effect” value did it give?
A: 15.57%

Q: `O=C(CS(=O)(=O)c1ccccn1)NC1CCCc2ccccc21` (stereo unspecified) was tested. Which “Percent Effect” value did it give?
A: 25.59%

Q: With `CN(Cc1ccccn1)C(=O)[C@]12COC[C@H]1CN(Cc1cnn(C)c1)C2` as the compound, how does the “Percent Effect” value read?
A: -17.57%

Q: `O=c1n(Cc2ccccc2F)nc2ncccn12` was tested. Which “Percent Effect” value did it give?
A: 224.5%

Q: How did the “Percent Effect” value turn out when `CCOCCn1c(=O)[nH]c2cc(C(=O)N(C)CCc3cn[nH]c3)ccc21` was run?
A: -12.36%

Q: Which “Percent Effect” value does the source give for `CCc1nnc2n1CCN(Cc1csc(-c3ccccc3F)n1)C2` here?
A: -7.505%

Q: For `CCc1nc(C2CCCN(C(=O)c3cccc(Cl)c3)C2)no1` (stereo unspecified), which “Percent Effect” value is on record?
A: 126.3%

Q: `Cc1ccc(CC(=O)NCC(O)c2ccc(Cl)cc2Cl)cn1` (stereo unspecified) was tested. Which “Percent Effect” value did it give?
A: -14.52%
